Reference: the supplement of paper PMC11732987, “Enantioselective OTUD7B fragment discovery through chemoproteomics screening and high-throughput optimisation” (Communications Chemistry, 2025)

What was measured:
Test in all cases: log2 ratio of Biotin-Ahx-Ub-VS probe labelling (fragment/DMSO); higher = less target engagement (more negative = stronger competition), active = hit call of the paper (q ≤ 0.05, log2 ratio ≤ -1)
Conditions in all cases: compound concentration: 200 uM; treatment time: 3 h
USP16 = USP16 (UniProt Q9Y5T5)
How it was run: (§1)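 Global-median-normalised Spectronaut label-free quantities were compared by unpaired t-test, and values are average log2 ratios of fragment over vehicle. Only proteins with ≥2 unique peptides were used. HEK293T lysate (495 µg per sample) was treated in triplicate with fragment at 200 µM or vehicle for 3 h and then with Biotin-Ahx-Ub-VS at 0.5 µM final for 1 h. Labelled DUBs were then NeutrAvidin-enriched, digested with LysC and trypsin, and run by diaPASEF LC-MS/MS.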

USP19 = biological target: T1, USP19 (UniProt O94966)
T1 sequence (whole entry): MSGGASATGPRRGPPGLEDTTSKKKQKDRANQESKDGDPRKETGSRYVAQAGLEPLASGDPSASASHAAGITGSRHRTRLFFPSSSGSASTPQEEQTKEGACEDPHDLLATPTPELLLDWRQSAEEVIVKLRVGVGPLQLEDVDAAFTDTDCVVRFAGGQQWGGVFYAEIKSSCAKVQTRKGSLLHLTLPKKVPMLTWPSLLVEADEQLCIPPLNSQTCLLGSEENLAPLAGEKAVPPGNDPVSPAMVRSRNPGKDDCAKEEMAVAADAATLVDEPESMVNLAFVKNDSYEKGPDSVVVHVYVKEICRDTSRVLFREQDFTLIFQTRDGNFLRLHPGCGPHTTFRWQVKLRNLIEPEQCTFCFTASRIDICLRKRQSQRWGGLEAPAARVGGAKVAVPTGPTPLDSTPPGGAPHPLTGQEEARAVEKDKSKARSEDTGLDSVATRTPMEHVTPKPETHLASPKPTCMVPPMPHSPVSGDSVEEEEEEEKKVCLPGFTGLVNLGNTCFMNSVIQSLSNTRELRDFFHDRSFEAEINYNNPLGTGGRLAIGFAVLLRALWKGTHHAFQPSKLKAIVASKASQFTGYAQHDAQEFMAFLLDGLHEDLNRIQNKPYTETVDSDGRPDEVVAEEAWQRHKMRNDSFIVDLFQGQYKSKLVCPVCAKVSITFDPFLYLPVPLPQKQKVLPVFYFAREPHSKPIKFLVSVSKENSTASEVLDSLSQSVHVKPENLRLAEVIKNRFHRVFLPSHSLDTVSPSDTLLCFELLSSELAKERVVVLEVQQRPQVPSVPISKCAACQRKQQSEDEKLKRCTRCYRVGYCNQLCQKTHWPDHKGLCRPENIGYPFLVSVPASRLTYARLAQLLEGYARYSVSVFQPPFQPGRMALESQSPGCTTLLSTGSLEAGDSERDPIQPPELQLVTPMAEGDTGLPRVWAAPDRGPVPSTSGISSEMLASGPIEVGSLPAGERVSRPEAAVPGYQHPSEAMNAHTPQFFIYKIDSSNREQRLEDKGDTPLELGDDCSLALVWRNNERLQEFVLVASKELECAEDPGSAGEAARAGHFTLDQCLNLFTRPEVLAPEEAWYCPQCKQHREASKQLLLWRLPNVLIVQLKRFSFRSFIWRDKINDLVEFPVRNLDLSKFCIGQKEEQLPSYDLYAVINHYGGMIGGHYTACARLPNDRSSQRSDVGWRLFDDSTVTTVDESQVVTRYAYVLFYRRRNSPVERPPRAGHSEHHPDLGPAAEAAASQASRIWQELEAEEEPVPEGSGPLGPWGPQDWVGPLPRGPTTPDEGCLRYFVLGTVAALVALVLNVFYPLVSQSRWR
How it was run: as §1

USP24 = USP24 (UniProt Q9UPU5)
How it was run: as §1

USP25 = biological target: T2, USP25 (UniProt Q9UHP3)
T2 sequence (whole entry): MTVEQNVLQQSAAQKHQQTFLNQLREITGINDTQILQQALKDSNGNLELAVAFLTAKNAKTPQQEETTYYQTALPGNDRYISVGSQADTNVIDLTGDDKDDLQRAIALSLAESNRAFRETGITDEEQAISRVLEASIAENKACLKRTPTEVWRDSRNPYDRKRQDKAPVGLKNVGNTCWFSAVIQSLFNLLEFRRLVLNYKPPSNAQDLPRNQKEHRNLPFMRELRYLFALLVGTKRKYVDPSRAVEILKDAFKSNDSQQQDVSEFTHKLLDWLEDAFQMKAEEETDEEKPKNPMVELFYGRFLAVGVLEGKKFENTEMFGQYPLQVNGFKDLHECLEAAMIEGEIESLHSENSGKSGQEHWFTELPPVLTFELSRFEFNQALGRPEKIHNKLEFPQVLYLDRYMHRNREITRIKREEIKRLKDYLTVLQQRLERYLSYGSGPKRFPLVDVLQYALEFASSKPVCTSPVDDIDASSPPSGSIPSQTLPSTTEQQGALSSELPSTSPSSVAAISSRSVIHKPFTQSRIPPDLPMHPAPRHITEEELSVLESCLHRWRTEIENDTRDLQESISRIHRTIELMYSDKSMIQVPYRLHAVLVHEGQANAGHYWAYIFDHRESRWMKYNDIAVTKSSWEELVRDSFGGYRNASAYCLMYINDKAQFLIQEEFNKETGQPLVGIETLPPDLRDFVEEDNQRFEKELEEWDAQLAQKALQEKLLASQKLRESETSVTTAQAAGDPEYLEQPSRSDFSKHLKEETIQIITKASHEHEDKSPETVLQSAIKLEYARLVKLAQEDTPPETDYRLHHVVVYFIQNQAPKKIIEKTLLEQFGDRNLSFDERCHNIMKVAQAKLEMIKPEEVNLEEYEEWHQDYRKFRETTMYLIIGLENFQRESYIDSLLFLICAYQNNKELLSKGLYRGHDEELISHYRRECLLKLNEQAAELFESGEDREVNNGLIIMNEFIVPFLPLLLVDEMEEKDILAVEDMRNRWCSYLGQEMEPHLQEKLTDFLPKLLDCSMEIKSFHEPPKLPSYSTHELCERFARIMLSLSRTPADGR
How it was run: as §1

USP28 = biological target: T3, USP28 (UniProt Q96RU2)
T3 sequence (whole entry): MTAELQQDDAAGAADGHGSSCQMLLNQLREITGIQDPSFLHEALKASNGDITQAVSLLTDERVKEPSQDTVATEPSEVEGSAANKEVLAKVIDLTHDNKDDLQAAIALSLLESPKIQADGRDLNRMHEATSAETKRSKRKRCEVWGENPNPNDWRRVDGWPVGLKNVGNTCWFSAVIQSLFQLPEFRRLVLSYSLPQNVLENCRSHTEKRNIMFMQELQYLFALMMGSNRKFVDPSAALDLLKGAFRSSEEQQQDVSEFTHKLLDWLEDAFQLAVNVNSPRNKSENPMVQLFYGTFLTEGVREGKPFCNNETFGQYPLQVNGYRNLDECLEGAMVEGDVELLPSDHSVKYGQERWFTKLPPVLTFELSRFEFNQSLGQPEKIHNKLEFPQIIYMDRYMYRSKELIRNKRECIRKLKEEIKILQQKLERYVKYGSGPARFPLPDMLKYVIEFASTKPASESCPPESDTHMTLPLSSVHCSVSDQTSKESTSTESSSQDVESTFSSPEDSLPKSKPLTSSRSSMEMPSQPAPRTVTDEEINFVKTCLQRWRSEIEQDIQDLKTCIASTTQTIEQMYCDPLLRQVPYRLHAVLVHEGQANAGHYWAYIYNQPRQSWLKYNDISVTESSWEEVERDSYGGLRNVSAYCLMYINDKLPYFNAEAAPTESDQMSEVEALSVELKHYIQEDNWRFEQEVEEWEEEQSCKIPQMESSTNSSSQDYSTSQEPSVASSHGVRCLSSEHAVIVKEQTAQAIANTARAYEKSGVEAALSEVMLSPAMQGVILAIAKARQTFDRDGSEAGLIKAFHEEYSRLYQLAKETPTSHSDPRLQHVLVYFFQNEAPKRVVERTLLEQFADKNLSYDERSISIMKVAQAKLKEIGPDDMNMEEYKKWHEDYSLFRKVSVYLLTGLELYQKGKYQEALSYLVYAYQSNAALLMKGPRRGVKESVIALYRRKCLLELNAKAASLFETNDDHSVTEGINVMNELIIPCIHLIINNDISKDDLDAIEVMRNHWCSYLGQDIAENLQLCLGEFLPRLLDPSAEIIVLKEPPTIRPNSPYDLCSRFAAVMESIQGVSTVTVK
How it was run: as §1

Measured: log2 ratio of Biotin-Ahx-Ub-VS probe labelling

Chain of USP16 (Q9Y5T5 whole entry, looked up, the tested form may be a part): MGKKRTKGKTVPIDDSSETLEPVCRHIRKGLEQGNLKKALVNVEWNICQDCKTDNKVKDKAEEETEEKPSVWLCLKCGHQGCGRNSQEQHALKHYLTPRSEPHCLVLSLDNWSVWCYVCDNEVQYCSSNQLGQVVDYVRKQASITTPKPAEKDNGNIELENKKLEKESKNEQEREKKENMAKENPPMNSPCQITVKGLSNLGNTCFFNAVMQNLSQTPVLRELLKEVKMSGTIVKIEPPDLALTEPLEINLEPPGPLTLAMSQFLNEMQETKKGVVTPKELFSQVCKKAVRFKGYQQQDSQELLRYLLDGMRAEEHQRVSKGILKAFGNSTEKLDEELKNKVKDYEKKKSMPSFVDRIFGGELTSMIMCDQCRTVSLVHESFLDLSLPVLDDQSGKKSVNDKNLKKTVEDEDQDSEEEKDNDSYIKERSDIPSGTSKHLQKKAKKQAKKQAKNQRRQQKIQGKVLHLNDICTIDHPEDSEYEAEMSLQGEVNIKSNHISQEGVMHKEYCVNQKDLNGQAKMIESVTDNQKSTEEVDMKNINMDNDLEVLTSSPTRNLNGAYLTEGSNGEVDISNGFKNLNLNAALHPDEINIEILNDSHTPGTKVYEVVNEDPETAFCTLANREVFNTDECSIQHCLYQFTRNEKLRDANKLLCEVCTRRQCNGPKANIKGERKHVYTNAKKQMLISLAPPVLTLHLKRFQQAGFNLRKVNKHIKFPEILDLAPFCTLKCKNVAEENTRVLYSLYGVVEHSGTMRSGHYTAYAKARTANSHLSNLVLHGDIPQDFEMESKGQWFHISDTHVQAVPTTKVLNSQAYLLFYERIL
Chain of USP24 (Q9UPU5 whole entry): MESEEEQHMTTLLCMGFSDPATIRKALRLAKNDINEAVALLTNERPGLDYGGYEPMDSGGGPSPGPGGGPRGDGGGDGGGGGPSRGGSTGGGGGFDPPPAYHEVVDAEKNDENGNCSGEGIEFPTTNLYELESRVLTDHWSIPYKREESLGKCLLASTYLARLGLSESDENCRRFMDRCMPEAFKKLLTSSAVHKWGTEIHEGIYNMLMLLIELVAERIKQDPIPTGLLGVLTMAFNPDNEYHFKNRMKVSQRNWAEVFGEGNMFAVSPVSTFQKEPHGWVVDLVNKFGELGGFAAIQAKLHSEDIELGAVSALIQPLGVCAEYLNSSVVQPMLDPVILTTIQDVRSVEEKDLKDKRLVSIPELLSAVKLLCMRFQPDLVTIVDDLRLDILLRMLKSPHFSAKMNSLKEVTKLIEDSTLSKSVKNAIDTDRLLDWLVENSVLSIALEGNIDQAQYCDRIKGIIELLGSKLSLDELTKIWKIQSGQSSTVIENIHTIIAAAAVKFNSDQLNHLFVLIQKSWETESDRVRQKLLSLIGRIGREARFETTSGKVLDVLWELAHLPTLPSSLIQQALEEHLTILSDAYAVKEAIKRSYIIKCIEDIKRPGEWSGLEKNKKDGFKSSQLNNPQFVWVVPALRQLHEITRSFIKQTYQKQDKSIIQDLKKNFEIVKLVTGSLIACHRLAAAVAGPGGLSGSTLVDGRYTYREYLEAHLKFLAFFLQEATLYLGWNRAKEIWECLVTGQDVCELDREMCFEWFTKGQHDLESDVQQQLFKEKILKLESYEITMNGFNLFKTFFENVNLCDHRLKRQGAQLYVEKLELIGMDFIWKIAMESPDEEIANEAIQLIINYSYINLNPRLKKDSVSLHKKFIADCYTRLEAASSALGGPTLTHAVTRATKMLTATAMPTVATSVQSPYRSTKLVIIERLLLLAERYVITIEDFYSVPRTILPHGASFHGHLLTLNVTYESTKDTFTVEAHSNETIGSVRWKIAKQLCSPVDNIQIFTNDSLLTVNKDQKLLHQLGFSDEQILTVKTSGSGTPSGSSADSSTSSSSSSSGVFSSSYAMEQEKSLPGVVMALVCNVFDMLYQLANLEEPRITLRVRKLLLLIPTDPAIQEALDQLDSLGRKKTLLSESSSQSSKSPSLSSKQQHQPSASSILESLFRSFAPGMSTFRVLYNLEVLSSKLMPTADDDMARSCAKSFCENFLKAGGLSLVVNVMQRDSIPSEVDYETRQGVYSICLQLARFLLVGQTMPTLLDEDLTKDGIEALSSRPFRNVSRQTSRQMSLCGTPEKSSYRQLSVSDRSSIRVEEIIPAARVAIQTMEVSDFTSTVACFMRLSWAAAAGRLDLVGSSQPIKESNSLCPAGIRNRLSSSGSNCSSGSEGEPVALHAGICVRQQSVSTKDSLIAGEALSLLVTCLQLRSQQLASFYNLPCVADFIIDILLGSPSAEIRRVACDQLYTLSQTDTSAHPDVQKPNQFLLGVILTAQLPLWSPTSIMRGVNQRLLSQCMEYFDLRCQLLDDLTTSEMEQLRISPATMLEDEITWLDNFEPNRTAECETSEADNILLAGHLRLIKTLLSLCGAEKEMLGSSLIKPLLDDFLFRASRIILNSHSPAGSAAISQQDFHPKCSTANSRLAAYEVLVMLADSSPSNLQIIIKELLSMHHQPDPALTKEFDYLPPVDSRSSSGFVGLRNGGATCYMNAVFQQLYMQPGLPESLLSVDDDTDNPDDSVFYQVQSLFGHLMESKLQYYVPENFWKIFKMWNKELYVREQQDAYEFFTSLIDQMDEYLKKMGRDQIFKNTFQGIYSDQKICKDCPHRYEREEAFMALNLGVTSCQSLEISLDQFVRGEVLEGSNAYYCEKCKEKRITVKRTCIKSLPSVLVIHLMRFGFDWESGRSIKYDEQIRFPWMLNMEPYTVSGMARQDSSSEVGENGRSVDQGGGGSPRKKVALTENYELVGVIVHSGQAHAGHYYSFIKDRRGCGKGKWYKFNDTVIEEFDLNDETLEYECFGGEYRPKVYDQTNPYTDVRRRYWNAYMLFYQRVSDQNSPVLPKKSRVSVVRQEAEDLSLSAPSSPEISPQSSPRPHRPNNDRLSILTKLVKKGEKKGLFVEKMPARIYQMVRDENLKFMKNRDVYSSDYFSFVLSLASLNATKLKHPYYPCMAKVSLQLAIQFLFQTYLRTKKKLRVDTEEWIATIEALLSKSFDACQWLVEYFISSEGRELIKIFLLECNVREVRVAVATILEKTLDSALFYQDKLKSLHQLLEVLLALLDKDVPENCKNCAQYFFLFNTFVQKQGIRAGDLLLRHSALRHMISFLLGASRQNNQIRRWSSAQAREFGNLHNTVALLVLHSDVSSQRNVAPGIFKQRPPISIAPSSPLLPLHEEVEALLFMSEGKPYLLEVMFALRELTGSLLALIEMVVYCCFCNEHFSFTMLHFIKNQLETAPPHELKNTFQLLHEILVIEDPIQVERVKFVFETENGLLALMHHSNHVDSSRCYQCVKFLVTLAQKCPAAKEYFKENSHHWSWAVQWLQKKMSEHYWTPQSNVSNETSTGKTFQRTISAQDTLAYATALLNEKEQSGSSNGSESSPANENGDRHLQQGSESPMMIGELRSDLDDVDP

Cl.O=C(CCl)NCc1ccnc(Oc2ccccc2F)c1
inactive: USP16 0.275 | USP19 -0.111 | USP24 -0.349 | USP25 -0.678 | USP28 -0.558
